Screening data as filed in PubChem.
PG9 binder – binds the HIV-1 gp120 antibody PG9. hit rate 0.43% among 360,000. inhibition, % at 6.7 µM. TR-FRET gp120-PG9 antibody binding; in the data active = inhibition above about 8.5%
ABCB6 inh MLPCN – blocks the human ABCB6 transporter. fluorescence ratio to DMSO, % at 10 µM. Q9NP58. hit rate 0.19% among 360,000. K562-ABCB6 porphyrin accumulation, flow cytometry, 1 h; hits give low values;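 active = fluorescence ratio to DMSO below 75%, the collection mean minus 3 SD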;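 note: signal is porphyrin accumulated inside mitochondria; 100% equals median channel fluorescence of DMSO control wells; lower ratio means ABCB6 inhibition with less porphyrin fluorescence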
VLA-4 inh – inhibition in a human VLA-4 binding assay. P13612. VLA-4 expressing cells, ligand binding flow cytometry. inhibition, % (about 7 µM as worked out from the volumes in the protocol). hit rate 0.2% among 330,000. AID 2557; in the data active = inhibition above about 50%
Granule exo inh – lytic granule exocytosis inhibition. TALL-104 LAMP-1 surface exposure, flow cytometry; cells stimulated with thapsigargin and PMA. inhibition, % at 10 µM. hit rate 0.66% among 360,000. AID 651702;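 active = inhibition above about 55%, limit read from the data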
Rev-erbA mod – modulates human Rev-erb alpha binding to DNA. AID 1259318. hit rate 0.79% among 370,000. Rev-erbα–FITC-DNA binding, fluorescence polarization, 90 min. activity, % at 10 µM;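 active = activity above about 14%, limit read from the data; passing the limit was not always enough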;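 note: 0% = DMSO wells with 35 nM protein and 100% = DMSO wells with 750 nM protein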
Target sequence (P20393 whole entry, looked up): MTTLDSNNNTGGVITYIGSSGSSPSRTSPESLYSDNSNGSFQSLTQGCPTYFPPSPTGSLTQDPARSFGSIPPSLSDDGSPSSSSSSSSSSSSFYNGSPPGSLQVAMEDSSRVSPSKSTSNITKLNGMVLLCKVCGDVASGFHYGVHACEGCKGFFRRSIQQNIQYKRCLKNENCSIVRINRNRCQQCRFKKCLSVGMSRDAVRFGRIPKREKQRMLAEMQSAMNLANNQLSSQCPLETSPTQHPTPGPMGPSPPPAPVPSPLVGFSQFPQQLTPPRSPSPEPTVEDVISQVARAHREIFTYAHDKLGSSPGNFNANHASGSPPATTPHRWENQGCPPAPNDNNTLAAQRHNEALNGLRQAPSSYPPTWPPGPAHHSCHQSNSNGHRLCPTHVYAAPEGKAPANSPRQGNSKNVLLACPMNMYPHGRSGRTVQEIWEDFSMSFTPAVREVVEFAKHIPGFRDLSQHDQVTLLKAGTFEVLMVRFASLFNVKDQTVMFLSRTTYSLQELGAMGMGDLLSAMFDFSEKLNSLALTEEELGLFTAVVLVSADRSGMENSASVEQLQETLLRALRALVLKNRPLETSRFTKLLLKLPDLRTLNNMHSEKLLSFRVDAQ
ABCB6 blocker 1 – human ABCB6 transporter inhibition; shares compounds with ABCB6 inh MLPCN; K562-ABCB6 porphyrin accumulation, flow cytometry, 1 h; hits give low values; ratio response (% of DMSO), % at 10 µM; 700 tested, under 10 active;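 active = repeat-averaged ratio response below 75% of DMSO, the collection mean minus 3 SD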;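 note: median porphyrin fluorescence at 575 nm with 488 nm excitation from mitochondria; lower ratio means less porphyrin signal so ABCB6 inhibition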
K562 vector FC – activity in empty-vector K562 counter-screen for ABCB6 inhibitors; 25 tested, under 10 active; K562 empty-vector cells, flow cytometry fluorescence, 1 h; percent response (fluorescence), % at 100 µM; shares compounds with ABCB6 inh MLPCN;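 active = compounds whose half-maximal effective concentration is below 100 µM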
Active calls of the source: *; · = no result shown. Most compounds without a hit are left out; they make up all but 2% or so of the library.

SMILES	PG9 binder	ABCB6 inh MLPCN	VLA-4 inh	Granule exo inh	Rev-erbA mod	ABCB6 blocker 1	others
Cc1ccccc1N(Cc1ccccc1F)S(C)(=O)=O	1.7	63.0*	2.7	3.4	7.2	99.0
CC1(C(=O)NS(=O)(=O)c2cccc(C#N)c2)CCN1C(=O)Cc1ccccc1Cl (stereo not drawn)	0.1	97.0	·	4.4	2.1	100.0
CC(=O)Nc1ccc(NC(=O)CSC2=NS(=O)(=O)c3cc(Cl)ccc3N2)cc1	1.3	56.0*	-1.5	-2.3	6.5	100.0
O=C(Cn1cc(C(=O)c2cccs2)c2ccccc21)NC1CCCCC1	2.5	60.0*	-1.2	-3.4	-3.3	100.0
C[C@H]1CCCN1c1ccc2c(c1)O[C@H]1CCN(C1)S2(=O)=O	·	·	·	·	-1.7	·
Cc1cc(S(=O)(=O)NC2CCCCC2)ccc1OCC(=O)NCC1CCCO1 (stereo not drawn)	-0.4	73.0*	2.5	-3.1	2.5	99.0
CC(C)(C)c1ccc(-c2noc(CCC(=O)NCC3CCCO3)n2)cc1 (stereo not drawn)	0.0	62.0*	-7.7	-1.9	0.7	99.0
COc1ccc(-c2c(Cc3ccccc3)nc(NC(=O)c3ccccc3)n2Cc2ccc(OC)cc2OC)cc1	·	·	·	·	3.5	·
C#CCCCN([C@@H](CC(C)C)C(=O)OC)S(=O)(=O)c1ccccc1Br	·	·	·	·	-2.5	·
CC1CCN(c2ccc3nnc(CCC(=O)NC(C)C)n3n2)CC1	0.4	97.0	9.1	-0.5	-0.6	91.0
CSc1ccccc1C(=O)OCC(=O)N1CCCCCC1	1.1	99.0	-4.0	-1.0	-7.8	·
COc1ccc(-c2cc(-c3nnc4sc(-c5cccs5)nn34)[nH]n2)cc1	·	·	·	·	-0.3	·
COC(=O)C(NC(=O)CCc1nnc2ccc(N3CCCCC3)nn12)C(C)C (stereo not drawn)	0.2	100.0	6.3	9.2	3.0	100.0
C=CCN1C(=O)[C@@H](CC(=O)NCCCC)[C@]2(C(=O)OCC)CCCCC/C=C/12	·	·	·	·	-2.5	·
COc1cccc(NC(=O)N(Cc2ccco2)C(C)c2cccs2)c1 (stereo not drawn)	-2.0	73.0*	8.7	4.3	7.2	106.0
CCOC(=O)CC[C@@H]1CC[C@]2(CCCN(Cc3nccn3C)C2)O1	·	·	·	·	-2.0	·
Cc1cc(C(=O)COc2ccc(Br)cc2F)c(C)n1CC1CCCO1 (stereo not drawn)	0.6	71.0*	·	-2.0	-1.9	97.0
Cc1cc(C(F)(F)F)c(C#N)c(N2CCOCC2)n1	-0.1	98.0	2.5	15.5	-3.4	·
CCOC(=O)c1ccc(NC(=O)c2sc3nc4n(c(=O)c3c2C)CCC4)cc1	-1.4	97.0	3.9	-1.1	3.2	·
Cc1ccc(C)c(N2CCN(CCCNC(=O)CCn3c(=O)c4cccn4c4cccnc43)CC2)c1	-0.8	103.0	0.6	3.3	2.6	·
CCc1ccc(NC(=O)c2nc(S(=O)(=O)Cc3ccccc3)ncc2Cl)cc1	0.6	66.0*	17.7	35.8	3.4	·	K562 vector FC=258.6
Cc1ccc(C(=O)Nc2cc(C)nn2CCC#N)cc1	0.4	74.0*	-4.5	3.6	3.6	97.0
O=C(NCc1ccco1)c1c2c(nc3ccccc13)CCC2	0.1	74.0*	2.9	-0.3	-17.9	101.0
CCOC(=O)c1sc2nc(C)cc(-c3ccccc3)c2c1N	-1.6	71.0*	-20.1	2.0	3.6	100.0
CC1Cc2ccccc2N1C1=NS(=O)(=O)c2ccccc21 (stereo not drawn)	-1.8	73.0*	3.5	4.5	3.8	102.0
SMILES	PG9 binder	ABCB6 inh MLPCN	VLA-4 inh	Granule exo inh	Rev-erbA mod	ABCB6 blocker 1	others
CCOC(=O)Cc1nnc(NC(=O)C(CC)Sc2nnc3c4ccccc4n(C)c3n2)s1 (stereo not drawn)	-0.8	74.0*	8.9	-0.7	4.4	100.0
CCOc1ccc(NC(=O)c2sc3nc4n(c(=O)c3c2C)CCC4)cc1	-4.0	94.0	-87.7	-3.9	7.5	102.0
CC1(C(=O)NS(=O)(=O)c2cccc(F)c2)CCN1C(=O)Cc1ccccc1Cl (stereo not drawn)	1.1	95.0	·	-4.1	2.1	98.0
COc1ccc(-c2noc(C3CCCN(C(=O)Nc4ccc(Cl)cc4)C3)n2)cc1 (stereo not drawn)	·	·	·	·	5.0	·
COC(=O)c1ccc(NC(=O)c2nc(S(=O)(=O)Cc3cccc(C)c3)ncc2Cl)cc1	-1.4	41.0*	21.2	34.8	-4.5	91.0
CCOC(=O)[C@@]12CCCC3=C1N(CCC3)C(=O)[C@H]2CC(=O)NCc1cccc2ccccc12	·	·	·	·	-0.8	·
CCOCc1nnc(NC(=O)c2cc(C(=O)OC)cc([N+](=O)[O-])c2)s1	-3.4	100.0	10.8	-0.8	-2.4	·
COc1cc(C)ccc1S(=O)(=O)NC(=O)C1(C)CCN1C(=O)Cc1ccc(C(C)(C)C)cc1 (stereo not drawn)	0.6	99.0	·	-4.9	-1.7	100.0
Cc1cc(O)c2c(CN3CCN(Cc4ccccc4)CC3)cc(=O)oc2c1	-2.7	93.0	1.0	-8.4	-2.5	·
COC(=O)c1ccc(CNC(=O)COc2ccccc2Br)o1	-0.4	32.0*	8.4	0.2	-0.5	97.0
CC(C)c1nnc(NC(=O)c2nc(S(=O)(=O)Cc3ccccc3)ncc2Cl)s1	0.2	81.0	-7.1	11.7	-4.2	·	K562 vector FC=198.7
C#CCNC(=O)C[C@H]1C[C@@]2(C(=O)OC)C(=C[C@H](COCc3ccccc3)O[C@@H]2C)N(Cc2ccco2)C1=O	·	·	·	·	2.0	·
CCOC(=O)c1ccc(NC(=O)c2nc(S(=O)(=O)Cc3ccccc3)ncc2Cl)cc1	0.1	46.0*	17.2	45.7	2.5	·	K562 vector FC=230.8
Cc1ccc(NC(=O)c2nc(S(=O)(=O)Cc3ccccc3C)ncc2Cl)cc1C	1.7	48.0*	6.7	41.5	-2.5	·	K562 vector FC=254.3
CN(C)c1cccc(/C=C2\CC3(OC(=O)c4ccc(Cl)cc4)CCCN2C3)c1 (stereo not drawn)	·	·	·	·	3.5	·
COc1ccc(OC)c(NC(=O)C2CC(=O)N(CCc3ccc(F)cc3)C2)c1 (stereo not drawn)	·	48.0*	·	-1.3	·	100.0
CNC(=O)c1c[nH]n2c(=O)c(Cc3ccccc3F)c(C)nc12	1.7	107.0	-1.3	-4.1	-2.2	116.0
CC(=O)Nc1ccc(NC(=O)c2nc(S(=O)(=O)Cc3cccc(C)c3)ncc2Cl)cc1	2.3	67.0*	21.7	-5.1	8.3	·	K562 vector FC=224.4
COc1ccccc1CN(C)C(=O)C(c1ccccc1)c1ccccc1	-0.8	73.0*	-9.4	35.6	3.0	100.0
Cc1ccccc1S(=O)(=O)NC(=O)C1(C)CCN1C(=O)CCc1ccc(Cl)cc1Cl (stereo not drawn)	-0.2	97.0	·	-0.7	-6.2	97.0
COc1ccc([C@H]2C[C@H](O)[C@@H](n3cc(C4CC4)nn3)CN2Cc2cccs2)cc1	0.4	99.0	·	2.2	-3.2	·
COc1ccc(-c2ccc(C(=O)NCc3ccncc3)c3occc23)c(C)c1	-2.9	69.0*	·	7.5	1.9	98.0
COc1ccc2oc(-c3ccc(NC(=O)c4ccc(N5CCOCC5)c([N+](=O)[O-])c4)cc3)nc2c1	-0.9	60.0*	-2.2	-4.7	-31.1	98.0
CCCCc1ccc(S(=O)(=O)NC(=O)C2(C)CCN2C(=O)Cc2ccccc2)cc1 (stereo not drawn)	1.1	100.0	·	1.0	-2.5	97.0
